TGFb inhibitor: TGF-b pathway inhibition. 410,000 tested, 1.2% active. AID 588855. HepG2 CAGA-GFP TGF-b/SMAD3 reporter, GFP fluorescence, 18 h; TGF-beta stimulated, 500 pg/mL final. Potency, µM (highest dose often 46.1 µM), for the others: at the highest dose activity, negative = inhibition, actives largely listed as inhibitors; further: on the % scale 0 is the no-effect control and ±100 the full control effect; nearly all actives have a fitted effect of over 65% in size
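First, reporter cells (HEPG2 CAGA-GFP) rested 2 h at 37 degrees C. Next, compounds were pinned in and TGF-beta added to 500 pg/mL final. After 18 h, GFP was imaged per cell and summed per well.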
ATXN2 expr inh: reduces ATXN2 reporter expression in HEK-293 cells; HEK-293 ATXN2-luciferase reporter, luminescence, 24 h; AID 1745845; 360,000 tested, 0.72% active; Potency, µM (top dose mostly 57 µM), without a hit: top-dose activity change, negative = inhibition, usual class: inhibitors; further: on the % scale 0 is the no-effect control and ±100 the full control effect; nearly all actives have a fitted effect of over 55% in size
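qHTS (up to 57 uM final) was run with 24 h compound exposure of reporter cells at 37 °C. Each well was multiplexed: SteadyGlo luminescence measured ATXN2-luciferase expression after a fluorogenic Gly-Phe-AFC viability readout (25 uM final).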
ATXN viability: cell viability loss in ATXN counter-screen; AID 651635; 400,000 tested, 0.49% active; S2 cells (HEK-293 line with an ATXN2-luciferase reporter) viability, CellTiter-Fluor protease fluorescence, 24 h; Potency, µM (titrated, usually from 56.7 µM), hits mostly cytotoxic; further: nearly all actives have a fitted effect of over 40% in size
DT40 TDP1 no CPT: qHTS for Inhibitors of human tyrosyl-DNA phosphodiesterase 1 (TDP1): qHTS in cells in absence of CPT | 420,000 tested, 15% active | Potency, µM (top dose mostly 46.2 µM), without a hit: at the highest dose activity change, negative = growth inhibition, actives largely listed as inhibitors | DT40 Tdp1-/- hTDP1 cells, no CPT, ATP luminescence, 48 h | AID 686978, 2013; further: on the % scale 0 is the no-effect control and ±100 the full control effect; nearly all actives have a fitted effect of over 55% in size
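Cells were dispensed at 400 per well, compounds added by pin tool, plates incubated ≥48 hr at 37 °C, then CellTiter-Glo added for 30 min at room temperature before luminescence reading. Line: DT40 Tdp1-/- complemented with hTDP1; camptothecin omitted.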
HepG2 tox: counter-screen for TGF-b inhibitors: cytotoxicity in HepG2 cells; HepG2 CAGA-GFP viability, ATP luminescence, 18 h; Potency, µM (top dose mostly 46.1 µM), without a hit: at the highest dose activity change, negative = cytotoxicity, hits mostly cytotoxic; 410,000 tested, 0.76% active; AID 588856
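CellTiter-Glo luminescence gave cytotoxicity after 18 hours at 37 degrees C. The cells were HepG2 CAGA-GFP in 1% FBS DMEM, stimulated with 500 pg/mL TGF-beta after compound addition. %Activity was normalised to no-cell wells (complete cell-killing) and DMSO (no toxicity), and curves were fitted and classified.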
DT40 TDP1 CPT: growth inhibition of DT40 Tdp1-/-;hTDP1 cells with camptothecin (screen for TDP1 inhibitors) | 420,000 tested, 12% active | AID 686979 | Potency, µM (top dose mostly 46.2 µM), for the others: at the highest dose activity change, negative = growth inhibition, actives largely listed as inhibitors | chicken DT40 Tdp1-/-;hTDP1 cells + 20 nM CPT, ATP luminescence, 48 h; further: on the % scale 0 is the no-effect control and ±100 the full control effect; nearly all actives have a fitted effect of over 55% in size
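Cell growth measured by CellTiter-Glo luminescence after a minimum 48 h, 37 C compound exposure with 20 nM CPT in Tdp1-knockout DT40 cells stably expressing hTDP1, seeded 400/well; qHTS titration format.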
* marks the source's active call; other numbers are inactive results; i = inactive; ? = inconclusive; · = no result shown; [ ] = another dose, or the depositor's remark. An excerpt weighted towards active compounds, which were near 17% of everything screened. The call rests on the fitted dose curve; in most records, active means well fitted curve in the direction sought with a large enough effect; inconclusive means small, poorly fitted or top-dose-only effect, or another doubt; inactive means no such curve, though single readings can be large; an effect the other way counts as inactive or inconclusive. Potency means the concentration at half of the fitted maximal effect.

SMILES	TGFb inhibitor	ATXN2 expr inh	ATXN viability	DT40 TDP1 no CPT	HepG2 tox	DT40 TDP1 CPT
CC(=O)c1cccc(NC(=O)C2(C)Cc3c(-c4cccc(C(N)=O)c4)ccnc3O2)c1 (centres undefined)	-2%	0%	?	?	-5%	?
CN=c1scc(-c2ccc([N+](=O)[O-])cc2)n1/N=C/c1ccco1	-17%	-16%	i	-11%	5%	11%
O=C(NCc1nc2ccccc2[nH]1)C1=C[C@H](C2CCCCC2)C[C@H](OCCCCO)O1	-12%	-8%	i	16µM*	1%	23µM*
COCCNC(=S)N1CCc2cc(OC)c(OC)cc2C1COc1ccc(C(C)C)cc1 (centres undefined)	-27%	-20%	i	?	-20%	?
CCN(c1ccccc1)S(=O)(=O)c1ccc(C(=O)Nc2cc(C)ccn2)cc1	-20%	?	i	18µM*	-16%	16µM*
Cc1c(OCc2ccccc2)c(=O)ccn1Cc1ccccc1	5%	21%	i	-21%	-2%	-23%
Cc1ccc(CN2CCCn3nc(C(=O)NCCc4ccccc4C)cc3C2=O)cc1	-9%	11%	i	?	7%	-30%
COc1ccccc1CNc1cc(-c2ccccc2C(F)(F)F)ncn1	·	·	·	1.5µM*	·	1.3µM*
COc1cccc(COC(=O)c2sc3nc4n(c(=O)c3c2C)CCC4)c1OC	5%	32%	i	?	9%	-11%
O=C(c1ccc(-c2ccccc2Cl)o1)N1CCCCCCC1	?	26%	i	23µM*	-18%	?
CCCCn1c(SCC(=O)NCc2ccc3c(c2)OCO3)nnc1C(CC)N(C)C (centres undefined)	10%	-7%	i	-4%	-11%	-12%
Cc1ccc2ncccc2c1N	10%	-18%	i	-18%	12%	-15%
COc1ccc(NC(=O)CCCNC(=O)c2ccc(Cl)cc2)cc1S(=O)(=O)N1CCCCC1	-1%	·	?	21µM*	-10%	?
O=C(CSc1nnc(CCCO)n1-c1ccccc1)Nc1nccs1	-5%	-3%	?	-5%	4%	-15%
Cc1ccc(NS(=O)(=O)c2cc(C(=O)Nc3cccc(N(C)S(C)(=O)=O)c3)ccc2C)c(C)c1	?	-2%	?	18µM*	9%	16µM*
CCc1ccc(NC(=O)C(NS(=O)(=O)c2cccs2)C(C)C)cc1 (centres undefined)	?	-2%	i	?	-10%	?
COc1ccc(CCNC(=O)[C@H](C)N2C(=O)N3CCc4c([nH]c5ccccc45)[C@@]3(C)C2=O)cc1OC	-17%	?	?	?	-6%	?
CCOc1ccc(C2C(=O)N(C3CCCCCC3)CC(=O)N2CCc2ccc(OC)c(OC)c2)cc1OC (centres undefined)	-34%	·	·	?	-8%	?
Cc1ccc(S(=O)(=O)NCCC(=O)N2CCN(C/C=C/c3ccccc3)CC2)cc1	?	·	?	15µM*	-19%	?
COc1cc(NC(=O)C2CCCN(S(=O)(=O)c3cccc4nsnc34)C2)cc(OC)c1 (centres undefined)	1%	-12%	?	21µM*	-31%	?
Cc1cccc(OCCC(=O)Nc2ccc(C)c(S(=O)(=O)N3CCCCC3)c2)c1	?	?	?	21µM*	14%	?
C=CCc1ccc(OCCOCCOc2cccc3cccnc23)c(OC)c1	4%	-25%	i	29µM*	-27%	?
O=C(c1cc2sccc2n1Cc1ccccc1)N1CCN(c2nc3ccccc3s2)CC1	2%	?	i	15µM*	3%	15µM*
O=C(NNC(=O)c1cccc2ccccc12)c1ccc2c(c1)OCO2	10%	48%	i	?	8%	16%
CCN1C(=O)[C@@H]2Cc3c([nH]c4ccccc34)C(c3ccc(OC)cc3)N2C1=S (some centres undefined)	382%	·	·	15µM*	-48%	?
SMILES	TGFb inhibitor	ATXN2 expr inh	ATXN viability	DT40 TDP1 no CPT	HepG2 tox	DT40 TDP1 CPT
O=C(Nc1cccc(Cl)c1)Nc1ccc(Br)cc1F	?	-19%	?	12µM*	-50%	21µM*
OC(COc1ccc(-c2ccccc2)cc1)CN1CCCCC1 (centres undefined)	-3%	·	i	26µM*	-40%	?
O=C(CSc1nnc(-c2cccs2)o1)NCc1ccco1	-1%	-10%	i	3%	21%	13%
O=C1CCC([N+](=O)[O-])C(c2ccc(-c3ccccc3)cc2)N1 (centres undefined)	0%	-2%	i	-28%	13%	-1%
Cc1ccccc1C(=O)Nc1ccc(N(C)C)c2ccccc12	11%	8%	i	3.7µM*	1%	?
CCc1ccc(S(=O)(=O)NCc2cn3ccccc3n2)s1	-27%	-11%	i	?	-8%	?
CC(=O)NCCNC(=O)C1(C)Cc2c(-c3ccc(NC(C)=O)cc3)ccnc2O1 (centres undefined)	-7%	16%	i	?	-12%	-1%
Cc1ccc(C2=NS(=O)(=O)N(C)C(C(=O)Nc3ccc(F)cc3F)=C2)cc1	?	-2%	i	?	-32%	21µM*
COc1ccc(NC(=O)Nc2nnc(-c3cccs3)s2)cc1	5%	22%	i	-11%	-2%	?
CC(=O)c1cccc(NC(=O)C(=O)c2cn(CC(=O)N3CCCCC3)c3ccccc23)c1	-19%	5%	i	23µM*	0%	26µM*
Cc1ccc(S(=O)(=O)N2CCN(C(=O)CN3C(=O)NC4(CCCC4)C3=O)CC2)c(C)c1	-9%	21%	i	-24%	-1%	1%
CC(=O)N1CCc2c(sc3c2c(=O)n(CCc2ccccc2)c(=O)n3Cc2ccc(F)cc2)C1	11µM*	?	?	8.2µM*	-63%	18µM*
Cc1cc(NC(=O)c2cccn2-c2nnc(N3CCCCC3)s2)ccc1Br	8.9µM*	·	·	?	-52%	?
Cc1ccc(S(=O)(=O)N2CCC(=O)N([C@H](COC(=O)Nc3ccccc3)Cc3ccccc3)CC2)cc1	·	7%	i	18µM*	·	?
Cc1ccc(SC2=C(Sc3ccc(C)cc3)C(=O)c3ccccc3C2=O)cc1	7%	?	·	1µM*	-9%	0.92µM*
COc1ccc(CNC(=O)C(C)Cc2ccccc2)cc1O (centres undefined)	-21%	12%	i	-15%	-2%	-15%
COc1cc2[nH]c(Cl)c([N+](=O)[O-])c2cc1OC	-5%	-4%	i	21µM*	-1%	21µM*
O=C(Nc1ccc(Br)cc1F)N1CC=C(c2c[nH]c3ccccc23)CC1	?	·	·	0.58µM*	-37%	0.65µM*
